Measured values taken from PubChem BioAssay (NCATS).
Records with an inconclusive call do not appear. Unmarked numbers belong to inactive results. Calls of active or inactive are those of the source. The call rests on the fitted dose curve; in most records, active means well fitted curve in the direction sought with a large enough effect in the repeat runs; inconclusive means weak or mixed curves; inactive means no such curve, though single readings can be large; an effect the other way counts as inactive or inconclusive.

Biological target: Cytochrome P450 2D6 (Homo sapiens) (UniProt P10635)
Sequence (P10635 whole entry, looked up): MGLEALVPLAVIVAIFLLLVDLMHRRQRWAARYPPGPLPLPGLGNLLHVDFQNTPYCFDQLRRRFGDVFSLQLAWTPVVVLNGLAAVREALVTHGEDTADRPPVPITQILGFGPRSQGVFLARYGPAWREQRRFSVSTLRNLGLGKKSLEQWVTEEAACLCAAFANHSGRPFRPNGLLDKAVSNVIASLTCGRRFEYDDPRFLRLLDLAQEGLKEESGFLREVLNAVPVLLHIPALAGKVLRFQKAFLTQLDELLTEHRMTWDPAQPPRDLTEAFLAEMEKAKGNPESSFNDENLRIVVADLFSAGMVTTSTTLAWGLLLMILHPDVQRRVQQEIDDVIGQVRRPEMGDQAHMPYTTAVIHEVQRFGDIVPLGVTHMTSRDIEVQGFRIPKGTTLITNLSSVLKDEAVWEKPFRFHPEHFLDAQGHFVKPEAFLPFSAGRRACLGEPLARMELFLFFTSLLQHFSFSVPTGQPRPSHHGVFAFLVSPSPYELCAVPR
Assay: Cytochrome P450 family 2 subfamily D member 6 (CYP2D6) small molecule antagonists: luciferase biochemical (cell-free) qHTS assay (AID 1645840)
Details: P450-Glo CYP2D6 enzyme, luciferin luminescence, 1 h; series mostly up to 57.4 µM; activity change, negative = inhibition: at the top concentration
Procedure, shortened: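 P450-Glo CYP2D6 system: proluciferin substrate converted by enzyme to luciferin, read by luminescence proportional to activity. Enzyme-substrate mix with compound 10 min at room temperature, then NADPH regeneration 1 h before detection reagent.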
Further: nearly all actives have a fitted effect of over 55% in size.
On the % scale 0 is the no-effect control and ±100 the full control effect; potency means the concentration at half of the fitted maximal effect.

| Compound | activity change, negative = inhibition | Potency |
| --- | --- | --- |
| COc1ccc(CCNC(=O)c2nc(SCc3ccccc3F)ncc2Cl)cc1OC | -7.78% | – |
| Cc1noc(/C=C/c2cccs2)c1S(=O)(=O)N1CCC(C(=O)NCc2ccc(Cl)cc2)CC1 | – | 2.39 µM (active) |
| CN1C(=O)c2ccccc2Sc2ccc(NC(=O)Cc3ccc(Cl)cc3)cc21 | – | 6.01 µM (active) |
| N#Cc1ccccc1Cn1nnc2c(=O)[nH]c(C3CCCN(S(=O)(=O)c4ccc(F)cc4)C3)nc21 (stereo not drawn) | – | 0.849 µM (active) |
| O=C(CSc1nnc(-c2cccc(F)c2)c(-c2cccc(F)c2)n1)NC1CCCCC1 | -8.72% | – |
| COc1ccccc1CNC(=O)C1CCCN(c2nc3ccccc3n3cccc23)C1 (stereo not drawn) | – | 2.68 µM (active) |
| CCc1ccc(CNC(=O)C2CCCN(c3nnc(C)c4c(C)n(-c5ccc(OC)cc5)nc34)C2)cc1 (stereo not drawn) | – | 7.56 µM (active) |
| Cc1ncc(Cl)cc1NCc1ccc(C(=O)N[C@@H](CC2CCCC2)C(=O)NC2CC2)s1 | – | 15.1 µM (active) |
| Cc1ccc(NC(=O)CSc2nc3ccccc3c3nc(CCn4cncc4C)nn23)cc1F | – | 3.79 µM (active) |
| CCc1ccc(-c2nc(CSCC(=O)NCc3ccc(C)cc3)c(C)o2)cc1 | – | 15.1 µM (active) |
| CCc1ccc(-n2c(SCc3ccccc3F)nc3[nH]ncc3c2=O)cc1 | – | 12 µM (active) |
| COc1ccc(-c2nc(SCC(=O)Nc3ccc4c(c3)OCO4)c(-c3ccc(OC)cc3)[nH]2)cc1 | – | 5.35 µM (active) |
| CC1(C#N)CCN(c2c(C(=O)N3CCN(C(=O)C4CC4)CC3)cnc3c(F)cc(F)cc23)CC1 | -2.39% | – |
| COc1cccc(Cn2c(SCC(=O)N3CCN(c4ccc(F)cc4)CC3)nc3ccccc32)c1 | – | 10.7 µM (active) |
| Cc1cc(NC(=O)C2CCN(S(=O)(=O)c3ccc4[nH]c(=O)oc4c3)CC2)ccc1Br | – | 16.9 µM (active) |
| CCCCCCCCCCCCCCCC(=O)OC[C@H](O)[C@H]1OC(=O)C(=O)C1O (stereo partly drawn) | -4.04% | – |
| Cc1cccc(NC(=O)CSc2nc3ccccc3c3nc(CCn4cncc4C)nn23)c1 | – | 3.01 µM (active) |
| CCc1ccc(-n2c(SCc3cccc(F)c3)nc3[nH]ncc3c2=O)cc1 | – | 12 µM (active) |
| CC(CCC(=O)O)C1CC[C@H]2C3[C@H](O)C[C@@H]4C[C@H](O)CCC4(C)[C@H]3C[C@H](O)C12C (stereo partly drawn) | -0.4% | – |
| CC1=C(C(=O)Nc2nnc(C)s2)C(c2ccccc2Cl)N=C(Nc2nc3ccccc3o2)N1 (stereo not drawn) | -25.1% | – |

| Compound | activity change, negative = inhibition | Potency |
| --- | --- | --- |
| CCOc1ccc(CNC(=O)Cn2c(=O)c3cccn3c3ccc(F)cc32)cc1 | 10.6% | – |
| CCn1cc(/C=C(\NC(=O)c2ccc(C)cc2)C(=O)NCCCn2ccnc2)c2ccccc21 | – | 0.169 µM (active) |
| CCOc1ccccc1NC(=O)CSc1nc2ccccc2c2nc(CCn3cncc3C)nn12 | – | 10.7 µM (active) |
| Cc1ccc(CSC2=Nc3ccccc3C3=NC(CC(=O)NCc4cccs4)C(=O)N23)cc1 (stereo not drawn) | – | 6.74 µM (active) |
| CC1=C(C(=O)Nc2ccc(CN)cc2)C(c2ccccc2Cl)N=C(Nc2nc3ccccc3o2)N1 (stereo not drawn) | – | 15.1 µM (active) |
| O=C(CCCCCn1c(=O)c2sccc2n(CC(=O)Nc2cccc(Cl)c2)c1=O)NCc1ccc2c(c1)OCO2 | – | 0.0268 µM (active) |
| Cc1cccc2nc(-c3ccccn3)c(Nc3ccc(F)cc3)n12 | – | 10.7 µM (active) |
| O=C(CSc1nccn1Cc1ccc(F)cc1)Nc1nc2ccccc2s1 | – | 10.7 µM (active) |
| CCN1CCN(CCCNC(=O)c2cc3c(s2)-c2c(C)cccc2OC3)CC1 | – | 10.7 µM (active) |
| COc1ccc(Br)c2c1-c1nc(NC(=O)c3ccccc3SC)sc1C2 | 11% | – |
| CCc1ccc(-n2c(SCc3ccccc3C)nc3[nH]ncc3c2=O)cc1 | – | 9.52 µM (active) |
| C=Cc1ccc(Cn2c(SCC(=O)N3CCN(c4ccc(F)cc4)CC3)nc3ccccc32)cc1 | -7.65% | – |
| CC1(C#N)CCN(c2c(C(=O)N3CCC(S(C)(=O)=O)CC3)cnc3cc(F)c(F)cc23)CC1 | -2.18% | – |
| Cc1cccc(NC(c2ccccc2C)c2ccc3ccc(C)nc3c2O)n1 (stereo not drawn) | 9.39% | – |
| NCC1OC(OC2C(N)CC(N)C(OC3OC(CO)C(O)C(N)C3O)C2O)C(N)CC1O (stereo not drawn) | 0.724% | – |
| COc1ccccc1CNC(=O)CCC1N=C2c3ccccc3N=C(SCC(=O)NCCc3ccc(OC)c(OC)c3)N2C1=O (stereo not drawn) | -18.7% | – |
| COc1ccc(-c2nc(SCC(=O)Nc3ccc4c(c3)OCO4)c(-c3ccccc3)[nH]2)cc1 | – | 6.01 µM (active) |
| OC[C@@H](O)C(O)[C@@H](O)CO (stereo partly drawn) | 11% | – |
| CC(C)c1ccc(-n2ncc3c(=O)n(CC(=O)Nc4cc(F)ccc4Cl)cnc32)cc1 | 0.984% | – |

Biological target: Cytochrome P450 2C9 (Homo sapiens) (UniProt P11712)
Sequence (P11712 whole entry, looked up): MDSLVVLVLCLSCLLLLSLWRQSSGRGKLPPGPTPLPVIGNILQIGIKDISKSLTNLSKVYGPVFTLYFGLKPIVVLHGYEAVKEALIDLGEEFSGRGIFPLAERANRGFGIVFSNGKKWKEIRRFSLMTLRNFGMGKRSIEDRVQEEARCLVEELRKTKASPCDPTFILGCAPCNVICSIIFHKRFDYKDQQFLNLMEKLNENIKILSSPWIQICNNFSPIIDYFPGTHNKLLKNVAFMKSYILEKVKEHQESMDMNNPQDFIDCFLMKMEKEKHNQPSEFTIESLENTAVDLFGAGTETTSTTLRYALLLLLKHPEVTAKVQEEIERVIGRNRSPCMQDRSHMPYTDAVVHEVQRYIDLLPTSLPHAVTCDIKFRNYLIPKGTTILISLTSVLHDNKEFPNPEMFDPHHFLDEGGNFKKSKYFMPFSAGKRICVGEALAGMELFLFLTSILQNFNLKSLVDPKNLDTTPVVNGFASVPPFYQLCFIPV
Assay: Cytochrome P450 family 2 subfamily C member 9 (CYP2C9) small molecule antagonists: luciferase biochemical (cell-free) qHTS assay (AID 1645842)
Details: P450-Glo CYP2C9 enzyme assay, luciferin luminescence; series mostly up to 57.4 µM; activity change, negative = inhibition: at the top concentration
Procedure, shortened: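 P450-Glo CYP2C9 system: proluciferin substrate with enzyme in mix containing 0.4% BSA, 10 min at room temperature, then NADPH regeneration solution added and incubated 1 h at 37C. Detection reagent stopped reaction; luminescence read after 20 min as RLU.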

| Compound | Potency | activity change, negative = inhibition |
| --- | --- | --- |
| COc1ccc(CCNC(=O)c2nc(SCc3ccccc3F)ncc2Cl)cc1OC | 0.379 µM (active) | – |
| Cc1noc(/C=C/c2cccs2)c1S(=O)(=O)N1CCC(C(=O)NCc2ccc(Cl)cc2)CC1 | 0.213 µM (active) | – |
| CN1C(=O)c2ccccc2Sc2ccc(NC(=O)Cc3ccc(Cl)cc3)cc21 | 12 µM (active) | – |
| N#Cc1ccccc1Cn1nnc2c(=O)[nH]c(C3CCCN(S(=O)(=O)c4ccc(F)cc4)C3)nc21 (stereo not drawn) | 1.69 µM (active) | – |
| O=C(CSc1nnc(-c2cccc(F)c2)c(-c2cccc(F)c2)n1)NC1CCCCC1 | 1.51 µM (active) | – |
| COc1ccccc1CNC(=O)C1CCCN(c2nc3ccccc3n3cccc23)C1 (stereo not drawn) | 0.0674 µM (active) | – |
| CCc1ccc(CNC(=O)C2CCCN(c3nnc(C)c4c(C)n(-c5ccc(OC)cc5)nc34)C2)cc1 (stereo not drawn) | 1.69 µM (active) | – |
| Cc1ncc(Cl)cc1NCc1ccc(C(=O)N[C@@H](CC2CCCC2)C(=O)NC2CC2)s1 | 8.49 µM (active) | – |
| Cc1ccc(NC(=O)CSc2nc3ccccc3c3nc(CCn4cncc4C)nn23)cc1F | 0.536 µM (active) | – |
| CCc1ccc(-c2nc(CSCC(=O)NCc3ccc(C)cc3)c(C)o2)cc1 | 2.68 µM (active) | – |
| CCc1ccc(-n2c(SCc3ccccc3F)nc3[nH]ncc3c2=O)cc1 | 4.77 µM (active) | – |
| COc1ccc(-c2nc(SCC(=O)Nc3ccc4c(c3)OCO4)c(-c3ccc(OC)cc3)[nH]2)cc1 | 0.849 µM (active) | – |
| CC1(C#N)CCN(c2c(C(=O)N3CCN(C(=O)C4CC4)CC3)cnc3c(F)cc(F)cc23)CC1 | 12 µM (active) | – |
| COc1cccc(Cn2c(SCC(=O)N3CCN(c4ccc(F)cc4)CC3)nc3ccccc32)c1 | 2.13 µM (active) | – |
| Cc1cc(NC(=O)C2CCN(S(=O)(=O)c3ccc4[nH]c(=O)oc4c3)CC2)ccc1Br | 0.425 µM (active) | – |
| CCCCCCCCCCCCCCCC(=O)OC[C@H](O)[C@H]1OC(=O)C(=O)C1O (stereo partly drawn) | 26.8 µM (active) | – |
| Cc1cccc(NC(=O)CSc2nc3ccccc3c3nc(CCn4cncc4C)nn23)c1 | 1.51 µM (active) | – |
| CCc1ccc(-n2c(SCc3cccc(F)c3)nc3[nH]ncc3c2=O)cc1 | 12 µM (active) | – |
| CC(CCC(=O)O)C1CC[C@H]2C3[C@H](O)C[C@@H]4C[C@H](O)CCC4(C)[C@H]3C[C@H](O)C12C (stereo partly drawn) | – | 2.91% |
| CC1=C(C(=O)Nc2nnc(C)s2)C(c2ccccc2Cl)N=C(Nc2nc3ccccc3o2)N1 (stereo not drawn) | 9.52 µM (active) | – |

| Compound | Potency | activity change, negative = inhibition |
| --- | --- | --- |
| CCOc1ccc(CNC(=O)Cn2c(=O)c3cccn3c3ccc(F)cc32)cc1 | – | 57.8% |
| CCn1cc(/C=C(\NC(=O)c2ccc(C)cc2)C(=O)NCCCn2ccnc2)c2ccccc21 | 1.34 µM (active) | – |
| CCOc1ccccc1NC(=O)CSc1nc2ccccc2c2nc(CCn3cncc3C)nn12 | 0.952 µM (active) | – |
| Cc1ccc(CSC2=Nc3ccccc3C3=NC(CC(=O)NCc4cccs4)C(=O)N23)cc1 (stereo not drawn) | 0.379 µM (active) | – |
| CC1=C(C(=O)Nc2ccc(CN)cc2)C(c2ccccc2Cl)N=C(Nc2nc3ccccc3o2)N1 (stereo not drawn) | 10.7 µM (active) | – |
| O=C(CCCCCn1c(=O)c2sccc2n(CC(=O)Nc2cccc(Cl)c2)c1=O)NCc1ccc2c(c1)OCO2 | 0.239 µM (active) | – |
| Cc1cccc2nc(-c3ccccn3)c(Nc3ccc(F)cc3)n12 | 1.2 µM (active) | – |
| O=C(CSc1nccn1Cc1ccc(F)cc1)Nc1nc2ccccc2s1 | 7.56 µM (active) | – |
| CCN1CCN(CCCNC(=O)c2cc3c(s2)-c2c(C)cccc2OC3)CC1 | – | -1.86% |
| COc1ccc(Br)c2c1-c1nc(NC(=O)c3ccccc3SC)sc1C2 | – | -20.1% |
| CCc1ccc(-n2c(SCc3ccccc3C)nc3[nH]ncc3c2=O)cc1 | 19 µM (active) | – |
| C=Cc1ccc(Cn2c(SCC(=O)N3CCN(c4ccc(F)cc4)CC3)nc3ccccc32)cc1 | 3.38 µM (active) | – |
| CC1(C#N)CCN(c2c(C(=O)N3CCC(S(C)(=O)=O)CC3)cnc3cc(F)c(F)cc23)CC1 | – | -27.1% |
| Cc1cccc(NC(c2ccccc2C)c2ccc3ccc(C)nc3c2O)n1 (stereo not drawn) | 6.74 µM (active) | – |
| NCC1OC(OC2C(N)CC(N)C(OC3OC(CO)C(O)C(N)C3O)C2O)C(N)CC1O (stereo not drawn) | – | 19.4% |
| COc1ccccc1CNC(=O)CCC1N=C2c3ccccc3N=C(SCC(=O)NCCc3ccc(OC)c(OC)c3)N2C1=O (stereo not drawn) | 0.301 µM (active) | – |
| COc1ccc(-c2nc(SCC(=O)Nc3ccc4c(c3)OCO4)c(-c3ccccc3)[nH]2)cc1 | 1.2 µM (active) | – |
| OC[C@@H](O)C(O)[C@@H](O)CO (stereo partly drawn) | – | 10.5% |
| CC(C)c1ccc(-n2ncc3c(=O)n(CC(=O)Nc4cc(F)ccc4Cl)cnc32)cc1 | 3.79 µM (active) | – |
